Screens as filed in PubChem BioAssay.
RAD52 anneal inh: blocks human RAD52 DNA annealing; P43351; recombinant RAD52 DNA annealing, FRET fluorescence; inhibition, % at 18.7 µM; 360,000 tested, 0.46% active; AID 651710;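 active = every replicate showing at least 50% inhibition; inconclusive = mean inhibition at least 50% but not in every replicate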
CASP6 VEID inh: blocks human caspase-6 cleavage activity; P55212; purified caspase-6, Z-VEID-R110 cleavage fluorescence; inhibition, % at 12.5 µM; 350,000 tested, 0.53% active; AID 686996;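 active = mean inhibition across replicates at least about 35%, with every replicate also reaching that limit, limit read from the data; inconclusive = only one of the two criteria met; inactive = neither criterion met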
Ecoli rRNA inh: inhibitors of bacterial rRNA selective over humanized ribosomes; E. coli WT GFP vs humanized-ribosome RFP mutants, fluorescence, 24 h; hits give low values; DMSO median 0, no signal -100; GFP signal change (wild-type ribosome), % (concentration not given with the values); AID 720706; 350,000 tested, 1.6% active;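 active = significant combined selectivity score with lowered wild-type GFP, culture density cut under 30%, mutant RFP and density less affected; inactive = any of these conditions unmet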
NSD2 inh: inhibitors of human histone methyltransferase NSD2 | inhibition, % at 12.5 µM | AID 743445 | O96028 | NSD2 peptide methylation, AlphaScreen, 120 min | 310,000 tested, 0.54% active; in the data active = inhibition above about 50%
MLL AF4-AF9 inh: blocks AF4 peptide binding to human AF9; AlphaScreen, biotin-AF4 peptide binding to FLAG-AF9; inhibition, % at 10 µM; 350,000 tested, 0.47% active;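 active = every replicate reaching a set inhibition limit, whatever the replicate mean, cut at about 25% in these data; inconclusive = mean inhibition reaches that limit but some replicates miss it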
AID977621: wild-type E. coli growth inhibition versus H69 humanized strain – H69 mutant RFP, wild-type GFP, cherry-pick, dose response; fluorescence, 24 h; 1,900 tested, under 10 active; AID 977621; shares compounds with Ecoli rRNA inh; activity change, negative = inhibition at 50 µM;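 active = Wild-type ribosome reporter drop at least double the humanized mutant ribosome reporter drop, growth loss under a set limit; inconclusive = no clear call, values can overlap the other calls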;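 note: wild-type GFP and H69 mutant RFP strains grown together 50/50 in each well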
AID977628: E. coli growth inhibition, wild-type GFP versus h24 humanized RFP strain, dose response, h24 mutant RFP vs wild-type GFP, cherry-pick; shares compounds with Ecoli rRNA inh; E. coli WT GFP strain growth, fluorescence, 24 h; activity change, negative = inhibition at 50 µM; 1,900 tested, under 10 active; AID 977628;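 active = compound lowering the normal-ribosome reporter at least twice as much as the humanized-ribosome reporter, growth loss under a set limit; inconclusive = no clear call, values can overlap the other calls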;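 note: wild-type GFP and h24 humanized RFP strains co-cultured 1 to 1 per well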
Hits are given with their value; - = inactive; ? = inconclusive; . = no result shown; ! = a repeat was not active. An excerpt weighted towards active compounds, which were near 2.5% of everything screened.

SMILES	RAD52 anneal inh	CASP6 VEID inh	Ecoli rRNA inh	NSD2 inh	MLL AF4-AF9 inh	AID977621	AID977628
C[C@H]1CCCCO[C@H](CN(C)C)[C@@H](C)CN([C@@H](C)CO)C(=O)c2cc(NC(=O)Nc3cccc4ccccc34)ccc2O1	-	-	-	.	-	-	?
COCC(=O)N1CC2(C1)CN(C(=O)CN1CCOCC1)[C@@H](CO)c1c2c2ccc(OC)cc2n1C	.	.	-	.	-	.	.
CCC1(c2ccccc2)NC(=O)N(CC(=O)NCc2ccccc2OC)C1=O (centres undefined)	-	-	-	-	-	.	.
CC1(C)CC2CC(C)(CN2C(=O)COC(=O)c2ccccc2C(F)(F)F)C1 (centres undefined)	-	-	.	-	-	.	.
COC(=O)C1CCN(C(=O)c2ccc(OC)c(S(=O)(=O)N3CCCc4ccccc43)c2)CC1	-	-	-14	-	-	-	?
CCCNC(=O)Nc1ccc2c(c1)C(=O)N(C)C[C@H](OC)[C@@H](C)CN(CCC(F)(F)F)[C@@H](C)CO2	.	.	-	.	.	.	.
COc1ccc(CCCc2nc3ccccc3[nH]2)cc1	-	-	-22	-	-	-	?
CCOC(=O)N1CCN(c2nc(SC)nc3sc4c(c23)CC(C)(C)OC4)CC1	.	.	.	-	.	.	.
CN(C)CC(=O)N[C@@H]1C=C[C@H](CC(=O)O)O[C@H]1CO	-	-	-	.	-	.	.
CCN(CC)C(=O)c1ccc(COc2ccccc2Cl)o1	-	-	-20	-	-	-	-
COCCNC(=O)c1cc2c(c(-c3cccc(-c4cccc(F)c4)c3)n1)[C@H](CCO)N([S@@](=O)C(C)(C)C)C2	-	-	-	.	-	.	.
C[C@@H]1CCCCO[C@H](CN(C)Cc2ccc3c(c2)OCO3)[C@@H](C)CN([C@@H](C)CO)C(=O)c2cc(NC(=O)Nc3ccccc3)ccc2O1	-	-	-	.	-	.	.
CSc1nsc(SCC(=O)Nc2ccc3c(c2)OCCO3)n1	.	.	.	-	.	.	.
O=C(COc1cc(F)ccc1[N+](=O)[O-])NCCCc1ccccc1	-	-	-27.4	-	-	-	-
CC(C)[C@H](C)NC(=O)N(C)C[C@H]1OCc2ccccc2-c2ccccc2C(=O)N([C@H](C)CO)C[C@@H]1C	-	-	-	.	-	.	.
Cc1cc(NC(=O)CCN2C(=O)C3C4C=CC(C4)C3C2=O)ccc1Br (centres undefined)	-	-	-21.4	-	-	-	-
COc1ccc(CC(=O)NCc2csc(-c3cccs3)n2)cc1OC	-	-	-20	-	-	-	.
Cc1cc(NC(=O)CS(=O)(=O)c2cn(Cc3cccc(Br)c3)c3ccccc23)no1	-	-	-21	.	-	-	.
COc1ccc(NC(=S)Nc2ccc(C)c(Cl)c2)cc1OC	-	-	-	-	-	.	.
C[C@H](CO)N1C[C@H](C)[C@H](CN(C)C(=O)C2CC2)Oc2cc(-c3ccccc3F)ccc2S1(=O)=O	-	-	-	.	-	.	.
COc1ccc(C2CC(c3cccs3)=Nc3ccccc3S2)cc1 (centres undefined)	-	-	-26	.	-	-	?
COc1ccc2c3c([nH]c2c1)[C@H](CO)N(C(=O)C1CCCC1)CC31CN(C(=O)NC(C)C)C1	-	-	-	.	-	.	.
COc1ccc(NC(=O)Nc2ccc3c(c2)C(=O)N([C@H](C)CO)C[C@@H](C)[C@H](CN(C)S(=O)(=O)c2ccc(F)cc2)OCCCC[C@H](C)O3)cc1	-	-	-	.	-	.	.
Fc1ccccc1C1CCN(Cc2nc(COc3ccccc3)no2)C1 (centres undefined)	-	-	-16	-	-	-	-
C[C@@H]1CN([C@H](C)CO)C(=O)c2cc(N(C)C)ccc2O[C@@H]1CN(C)C(=O)Nc1ccc(C(F)(F)F)cc1	-	-	-	.	-	.	.
SMILES	RAD52 anneal inh	CASP6 VEID inh	Ecoli rRNA inh	NSD2 inh	MLL AF4-AF9 inh	AID977621	AID977628
COc1ccccc1CC(=O)NCCCc1ccccc1	-	-	-23.0	-	-	-	?
COc1cccc(OC)c1CNC(=O)CCSCc1ccccc1F	-	-	-35	-	-	-	-
CC1(C)CC(=O)c2cnc(N3CCc4ccccc43)nc2C1	-	-	-34	-	-	-	.
CCNc1nc(N)c(C(=O)C23CC4CC(CC(C4)C2)C3)s1	-	-	-23	-	.	-	-
C[C@@H]1CN([C@@H](C)CO)C(=O)c2cccc(NC(=O)c3nc4ccccc4s3)c2O[C@@H]1CN(C)CC1CC1	-	-	-28!	.	-	-	-
O=C(NC1CCCCC1)C(c1cccc2ccccc12)n1c(=O)c(-c2ccco2)nc2ccccc21 (centres undefined)	-	-	-23	.	-	-	-
CO[C@@H]1CN(C)C(=O)c2ccc(NC(=O)C3CC3)cc2OC[C@@H](C)N(C(=O)Nc2ccc(C(F)(F)F)cc2)C[C@H]1C	-	-	-	.	-	.	.
c1ccc(Sc2ncnc3ccccc23)cc1	-	-	-17.9	-	-	.	?
COc1ccc2c3c(n(C)c2c1)[C@H](CO)N(C(=O)C1CCC1)CC31CN(Cc2cccc(F)c2)C1	-	-	-	.	-	.	.
CO[C@@H]1CN(C)C(=O)c2cc(NC(=O)c3cc(C)on3)ccc2OC[C@H](C)N(C(=O)C2CC2)C[C@H]1C	-	-	-	.	-	.	.
COc1ccc(S(=O)(=O)N(Cc2ccco2)Cc2cc3ccccc3[nH]c2=O)cc1	-	-	-	-	-	.	.
O=S(=O)(c1cccc(-c2nc3ccccc3s2)c1)N1CCCC1	-	-	-22.1	-	-	-	?
CC=Cc1ccc2n(c1=O)C[C@H]1[C@H](CO)[C@@H](C(=O)Nc3ccc(-c4ccccc4)cc3)[C@@H]2N1C (mixture of isomers)	-	-	-	.	-	.	.
Cc1nn(-c2cccc(Cl)c2)nc1C(=O)O	-	-	-16	-	-	-	.
COc1ccc(NC(=O)N(C)C[C@@H]2Oc3ccc(NC(=O)Nc4ccc(F)cc4)cc3C(=O)N([C@H](C)CO)C[C@H]2C)cc1	-	-	-	.	-	.	.
CCOc1ccc(CCNC(=O)CS(=O)(=O)Cc2nc(-c3ccc(OC)cc3)oc2C)cc1	-	-	-	-	-	.	.
O=C(Nc1cccc(Cl)c1)N1C[C@H]2[C@@H](c3ccccc31)[C@H](CO)N2Cc1ccncc1	-	-	-29	.	-	.	?
CCOC(=O)c1cnc2c(c(C)nn2C)c1Oc1ccc(OC)cc1	-	-	-13.9	-	-	-	-
O=S(=O)(NC1CC1)c1ccc(S(=O)(=O)N2CCc3ccccc32)cc1	-	-	-20	-	.	-	.
COc1cc2c(c(OC)c1OC)C(c1ccc3c(c1)OCO3)CC(=O)O2 (centres undefined)	-	-	-20	.	-	-	-
COc1ccccc1N(C)S(=O)(=O)c1ccc(C(=O)NC(C)c2ccccc2)cc1 (centres undefined)	-	-	-18	-	-	.	?
